# Rows were chosen to be rich in hits. Some 7.5% of all compounds tested hit in one or more screens of this group.
# FLuc counter: inhibits or activates purified firefly luciferase, miR-21 counter-screen; P08659; purified FLuc, Km substrates, luminescence inhibition; Potency, µM (doses to about 57.5 µM), without a hit: at the top dose activity change, negative = inhibition, most hits filed as inhibitors; 360,000 tested, 6.9% active;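 further: plate controls were vehicle for no effect and reference inhibitor for full effect; nearly all actives have a fitted effect of over 55% in size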
# Target sequence (P08659 whole entry, looked up): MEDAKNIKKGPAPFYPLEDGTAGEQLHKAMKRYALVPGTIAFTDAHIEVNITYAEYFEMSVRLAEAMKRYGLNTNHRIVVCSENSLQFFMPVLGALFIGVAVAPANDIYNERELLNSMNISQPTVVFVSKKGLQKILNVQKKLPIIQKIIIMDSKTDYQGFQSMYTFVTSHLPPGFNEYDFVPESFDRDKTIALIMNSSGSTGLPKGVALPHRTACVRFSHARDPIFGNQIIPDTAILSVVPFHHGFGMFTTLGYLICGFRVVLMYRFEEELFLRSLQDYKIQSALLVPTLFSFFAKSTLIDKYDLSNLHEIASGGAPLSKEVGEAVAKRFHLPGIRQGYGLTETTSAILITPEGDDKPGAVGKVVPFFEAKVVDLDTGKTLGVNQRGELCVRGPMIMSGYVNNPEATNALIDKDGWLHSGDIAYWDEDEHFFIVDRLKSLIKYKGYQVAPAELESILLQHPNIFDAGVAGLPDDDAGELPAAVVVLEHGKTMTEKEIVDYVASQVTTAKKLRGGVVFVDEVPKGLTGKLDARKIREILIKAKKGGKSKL
#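 Purified P. pyralis luciferase (10nM final) with 10uM D-luciferin and 10uM ATP (Km levels) in 50mM Tris acetate pH 7.5, 10mM Mg acetate, 0.01% Tween-20, 0.05% BSA; qHTS 6-point titration, ~60 µM downward; luminescence read.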
# NPC1 promoter act: NPC1 promoter activation. Huh7 NPC1 promoter luciferase reporter, 24 h. Potency, µM (series often up to 9.22 µM), for inactives: top-dose activation, hits mostly activators. 320,000 tested, 2.4% active; further: % of control where 0% means no effect; nearly all actives have a fitted effect of over 60% in size
#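 Stably transfected Huh7 (NPC1 promoter→luciferase), 1500 cells/well in Opti-MEM + 10% FBS, 2 h settle, then compound 24 h at 37 °C. Luminescence after 10 min with Amplite reagent.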
# ELG1 genotox: inducers of genotoxicity in HEK293T ELG1-luciferase cells; HEK293T ELG1-luciferase reporter, luminescence, 16 h; Potency, µM (highest dose often 46 µM), for the others: at the top dose activity change, positive = activation, actives largely listed as activators; 330,000 tested, 1.3% active; further: % of control where 0% means no effect; nearly all actives have a fitted effect of over 60% in size
#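 Step 1: seed 2,000 HEK293T ELG1-luciferase cells per well. Step 2: add compound or DMSO, incubate 16 hr at 37 °C. Step 3: ONE-Glo, 30 min at room temperature, read luminescence.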
# Rab9 promoter act: Rab9 promoter activation; Huh7 Rab9 promoter-luciferase reporter, luminescence, 24 h; Potency, µM (highest dose often 9.22 µM), inactives show at the highest dose activation, negative = inhibition, usual class: activators; 320,000 tested, 2.8% active; further: % of control where 0% means no effect; nearly all actives have a fitted effect of over 60% in size
#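 Luminescence from Amplite-detected luciferase (10 minutes, ambient) reports Rab9 promoter activation. Before that, stable Rab9-luciferase Huh7 cells (1500/well, reduced-serum OP-MEM I plus 10% FBS) were exposed to compound for 24 hours at 37C.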
# SMN2 splice enh: increases expression of the SMN2 splice variant; HEK293 SMN2-luciferase splicing reporter, luminescence, 30-36 h; Potency, µM (series often up to 46.1 µM), for inactives: top-dose activity change, positive = activation, usual class: activators; 210,000 tested, 2.8% active; further: % of control where 0% means no effect; nearly all actives have a fitted effect of over 55% in size
#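 HEK293 cells carry an SMN2 minigene-luciferase reporter in which exon 7 inclusion puts luciferase in frame. Cells were seeded at 2000 cells/well, attached for 10-12 hours, then exposed to compounds for 30-36 hours at 37C before ONE-Glo luminescence.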
# The depositor's hits bear a star; ? = inconclusive; . = not tested or not shown; [ ] = another dose, or the depositor's remark. The call rests on the fitted dose curve; in most records, active means well fitted curve in the direction sought with a large enough effect; inconclusive means small, poorly fitted or top-dose-only effect, or another doubt; inactive means no such curve, though single readings can be large; an effect the other way counts as inactive or inconclusive. Potency means the concentration at half of the fitted maximal effect.
SMILES,FLuc counter,NPC1 promoter act,ELG1 genotox,Rab9 promoter act,SMN2 splice enh
O=C(Cc1ccc(F)cc1)N[C@@H]1c2ccccc2CC[C@@H]1OCc1ccccc1,.,.,0.4%,.,.
Cc1cc(C(=O)CSc2nnnn2C)c(C)n1CCc1ccc(F)cc1,7.6%,-11.0%,8.1%,4.4%,-5.5%
O=C(OCc1c(Cl)cccc1Cl)c1ccccn1,0.5%,-2.1%,1.2%,8.2%,3.1%
CC(=O)Nc1ccc(NC(=O)CSc2nccn2Cc2ccco2)cc1,?,10.4%,9.9%,26.5%,.
Cc1ccc(/C=N/NC(=O)c2ccoc2C)s1,15.1µM*,?,?,3.16µM*,10µM*
Cc1cc(/C=N/NC(N)=O)c(C)n1-c1ccc(F)cc1,-10.1%,-0.1%,4.1%,-0.5%,-28.2%
Cc1cc(NC(=O)c2n[nH]c(=O)c3ccccc23)ccc1Br,4.6%,?,?,5.01µM*,.
O=[N+]([O-])c1ccc(N2CCN(S(=O)(=O)Cc3ccccc3)CC2)cc1N1CCOCC1,0.4%,-3.6%,-6.3%,-2.2%,-20.8%
Cc1nonc1NC(=O)c1oc2ccc(F)cc2c1C,-0.6%,?,13.6%,?,.
CN1CCN(/N=C/c2ccc(Br)cc2)CC1,?,?,?,?,25.1%
CCCN(CCC)CCCNc1ccc2nnc(-c3ccc(F)cc3)n2n1,5.3%,1.3%,-1.6%,-1.5%,-0.3%
Oc1ccc(-c2csc(-c3cccnc3)n2)c(O)c1,3.01µM*,?,?,?,?
O=C(COC(=O)c1ccco1)Nc1nc2ccc([N+](=O)[O-])cc2s1,19µM*,-1.9%,-3.7%,0.9%,.
CCCOc1cccc(-c2cc(C(=O)NNC(=S)NCC)c3ccccc3n2)c1,0.757µM*,21.0%,27.0%,?,21.4%
CC1CCCC(C)N1C(=O)CSc1ccc(-c2ccc3c(c2)OCCO3)nn1 (stereo not given),13.5µM*,-4.1%,-9.6%,13.0%,.
CCc1ccc(C(=O)COC(=O)CNC(=O)CNS(=O)(=O)c2ccccc2)cc1,19µM*,1.0%,1.0%,3.4%,.
O=C(Nc1cccc(NC(=O)c2ccc(F)cc2)c1)c1ccc(F)cc1,-2.3%,0.9%,6.6%,14.4%,.
Brc1ccc(NC2=Nc3ccccc3CC2)cc1,3.79µM*,3.16µM*,17.6%,?,10µM*
COC(=O)c1ccc(CO/N=C/c2ccccc2OC)cc1,-6.5%,0.0%,1.8%,-0.8%,.
CCOc1cc(/C=C2/C(=O)ON=C2C)cc(Br)c1O,21.3µM*,-5.8%,2.4%,-9.7%,.
Cc1c(C)c2ccc(OCC(=O)NCc3ccccn3)cc2oc1=O,3.6%,-5.1%,7.5%,2.8%,.
CCc1nn2c(NCCCO)cc(C)nc2c1-c1ccc(F)cc1,-30.0%,-2.1%,2.8%,9.9%,.
Fc1ccc(-n2ncc3c(SCc4cccnc4)ncnc32)cc1,6.75µM*,24.8%,23.1µM*,?,-32.1%
C=CC[n+]1c(-c2ccc(C)cc2)csc1Nc1ccc(NC(C)=O)cc1,?,-16.4%,3.0%,-18.6%,-68.0%
C[C@@H]1CCCN(C[C@@H](O)CN2CCCc3ccccc32)C1,.,.,.,.,-1.0%[9.22 µM]
SMILES,FLuc counter,NPC1 promoter act,ELG1 genotox,Rab9 promoter act,SMN2 splice enh
O=C1N=C(N2CCCCC2)S/C1=C\c1ccncc1,-9.0%,-4.4%,-5.6%,-6.1%,.
O=C(NNC(=O)c1ccc(O)cc1O)c1ccc(Cl)cc1,?,13.8%,?,5.4%,14.0%
O=C(NC(=S)Nc1ccc(O)cc1)c1ccccc1Cl,?,?,?,3.98µM*,?
CCOC(=O)/C(C#N)=C\C=C1C=CN(C)C=C1,9.53µM*,2.51µM*,?,3.55µM*,15.8µM*
COc1ccc(Cc2nc3ccc(C(=O)N4CCOCC4)cc3o2)cc1,13.5µM*,3.16µM*,18.3µM*,3.98µM*,.
CC(=O)c1ccccc1OCC(O)Cn1c(CO)nc2ccccc21 (stereo not given),23.9µM*,.,.,.,5.6%
CCCCNC(=O)c1nnn(-c2ccccc2)c1N,?,?,?,?,12.6µM*

# Compound activity as filed in PubChem.
